Shown are actives, neighbours in structure and some others; about 2.6% of the full set was active somewhere.
Cruzain Triton: qHTS Assay for Promiscuous and Specific Inhibitors of Cruzain (with detergent) | Potency, µM, for the others: max response, negative = inhibition, most hits filed as inhibitors | Cruzipain (Trypanosoma cruzi), P25779 | purified cruzain, Z-FR-AMC fluorescence, 0.01% Triton | hit rate 0.43% among 200,000;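 further: plate controls were neutral wells for no effect and buffer without enzyme for full effect; nearly all actives have a fitted effect of over 40% in size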
Target sequence (P25779 123-467 limits assumed): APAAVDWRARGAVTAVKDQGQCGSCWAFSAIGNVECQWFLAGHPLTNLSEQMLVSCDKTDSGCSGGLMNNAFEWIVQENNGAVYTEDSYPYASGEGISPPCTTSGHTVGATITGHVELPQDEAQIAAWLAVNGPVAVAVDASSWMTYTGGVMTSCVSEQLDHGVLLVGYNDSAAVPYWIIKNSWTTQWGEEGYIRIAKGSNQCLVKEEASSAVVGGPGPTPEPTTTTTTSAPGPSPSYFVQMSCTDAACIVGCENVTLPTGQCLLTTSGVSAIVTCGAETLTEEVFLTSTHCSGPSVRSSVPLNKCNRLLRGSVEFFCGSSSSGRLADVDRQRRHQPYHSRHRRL
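Purified cruzain (1.5 nM final) was preincubated with compounds for 15 min at room temperature in 100 mM sodium acetate pH 5.5, 5 mM DTT, 0.01% Triton X-100. Reaction started with 2 uM Z-FR-AMC; AMC fluorescence change over 60 s gave activity.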
Cruzain noTriton: qHTS Assay for Promiscuous and Specific Inhibitors of Cruzain (without detergent) | Cruzipain (Trypanosoma cruzi), P25779 | purified cruzain, Z-FR-AMC fluorescence, no detergent | Potency, µM, for the others: max response, negative = inhibition, usual class: inhibitors | hit rate 2.3% among 200,000 | AID 1476, 2009;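 further: plate controls were enzyme without inhibitor for no effect and buffer without enzyme for full effect; nearly all actives have a fitted effect of over 40% in size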
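Purified cruzain at 1.5 nM, pre-incubated 15 min with compound at room temperature in 100 mM sodium acetate pH 5.5, 5 mM DTT, 0.00005% Triton X-100. Reaction started with 2 uM Z-FR-AMC; AMC fluorescence increase over 60 s gives rate.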
* = called active by the depositor; ? = inconclusive. The call rests on the fitted dose curve; in most records, active means well fitted curve in the direction sought with a large enough effect; inconclusive means small, poorly fitted or top-dose-only effect, or another doubt; inactive means no such curve, though single readings can be large; an effect the other way counts as inactive or inconclusive. Potency means the concentration at half of the fitted maximal effect.

SMILES | Cruzain Triton | Cruzain noTriton
O=C(CCc1ccccc1)N/N=C/c1cc(Br)ccc1O | -5% | 20µM*
CCOc1ccc(-c2csc(/C(C#N)=C/c3ccc(Br)cc3)n2)cc1 | -1% | -8%
CC(=O)Nc1ccc(S(=O)(=O)Nc2nc3ccccc3nc2N2CCCC2)cc1 | -7% | 15%
CCCC[C@@H](C=O)NC(=O)[C@H](CC(C)C)NC(=O)[C@H](CC(C)C)NC(C)=O | ? | 0.0032µM*
CCc1cccc(C)c1NC(=O)CN1CCN(Cc2ccccc2Cl)S1(=O)=O | -1% | 12%
CCCCCn1c(CCNC(=O)c2cccc(C)c2)nc2ccccc21 | 13µM* | 6%
Nc1c2c(nc3sc4c(c13)CCCC4)CCCCCC2 | -17% | 25µM*
O=C(Cn1c(=O)n(Cc2ccco2)c(=O)c2c3c(sc21)CCCCC3)Nc1ccccc1 | 28µM* | ?
CCC(Cn1nnc2ccccc2c1=O)NC(=O)Nc1ccc(C)cc1C (stereo not drawn) | -2% | -2%
CCOC(=O)c1sc(NC(=O)CSc2nc3c(cc2C#N)CCCCCC3)c(C#N)c1C | -3% | ?
COCCNC(=O)C1(C)Oc2ccccc2NC1=O (stereo not drawn) | -4% | -2%
COc1ccc(N2CCN(CCCNC(=O)c3c(C)nn(-c4ccc(F)cc4)c3-n3cccc3)CC2)cc1 | -1% | -5%
O=C(C1COc2ccccc2O1)N1CCn2c(nc3ccccc32)C1 (stereo not drawn) | -30% | 13µM*
Cc1nn(C)cc1C1C(C#N)=C(N)N(c2cccnc2)C2=C1C(=O)CCC2 (stereo not drawn) | -3% | -16%
COc1ccc(CC(=O)Nc2ccc(-c3noc(-c4cc(OC)c(OC)c(OC)c4)n3)cc2)cc1 | -2% | 5%
CC(C)OCCCN1C(=O)c2[nH]nc(-c3ccccc3O)c2C1c1ccc(OCc2ccccc2)cc1 (stereo not drawn) | -4% | ?
COc1ccc(NCc2cc3cc4c(cc3n(CC(=O)Nc3ccc(C)c(C)c3)c2=O)OCO4)cc1 | -3% | 16µM*
O=C(Cc1ccccc1)NCC(=O)OCC(=O)c1cccc([N+](=O)[O-])c1 | -27% | -22%
COc1cccc(Cn2c(SCC(=O)N(C)c3ccccc3)nc3ccccc32)c1 | -4% | 16%
CCN1CCN(c2csc3ccc(F)cc3c2=O)CC1 | -5% | -3%
Cc1cccc2c1N(C(=O)CN1C(=O)c3ccccc3C1=O)C(C)(C)c1ssc(=S)c1-2 | -1% | 13µM*
Cc1cccc(N2CCN(C(=O)c3c(C)oc4nc(C)nc(N5CCCC5)c34)CC2C)c1 (stereo not drawn) | 2% | 25%
CCc1nnc(NC(=O)Nc2ccc(OC)cc2)s1 | 2% | 9%
COCCCNC(=O)c1cc2n(n1)CCCN(Cc1ccc(C)cc1)C2=O | 0% | 2%
CCc1nnc(SCC(=O)Nc2cccc(C(F)(F)F)c2)c2cc3oc(C)cc3n12 | -2% | -10%
SMILES | Cruzain Triton | Cruzain noTriton
CCc1nnc(NC(=O)c2cc(=O)c3cc(C)c(C)cc3o2)s1 | -2% | -14%
c1coc(-c2nc3ccccc3nc2-c2ccco2)c1 | 14µM* | 13µM*
Cc1ccc(-c2csc(NC(=O)COc3ccc(N(C)S(=O)(=O)c4ccc(C)cc4)cc3)n2)cc1 | 1% | 6.3µM*
COc1ccccc1NC(=O)CCS(=O)(=O)c1cc2c3c(c1)CCN3C(=O)CC2 | -16% | -2%
COc1cc(/C(C)=N/NC(=S)NC(C)C)cc(OC)c1OC | -7% | 0%
COc1ccc(-c2nn(-c3ccccc3)cc2/C=N/NC(=O)c2cccc(S(=O)(=O)Nc3ccccc3OC)c2)cc1 | -7% | 10µM*
Cc1c(Br)c([N+](=O)[O-])nn1CC(=O)Nc1sc2c(c1C(=O)OC(C)C)CCCC2 | 2% | 13µM*
Cc1n[nH]c(=S)n1/N=C/c1ccc(-c2ccccc2[N+](=O)[O-])o1 | -2% | -7%
O=C(CSc1nc2c([nH]c3ccccc32)c(=O)n1-c1cccc(C(F)(F)F)c1)N1CCCC1 | -1% | -9%
CC(C)OCCCNc1ncnc2c1[nH]c1ccccc12 | ? | 16µM*
COc1cccc(C2C3=C(N=c4s/c(=C\c5ccc(O)cc5)c(=O)n42)c2ccccc2CC3)c1OC (stereo not drawn) | -2% | ?
COc1ccc(S(=O)(=O)NCCc2sc(-c3ccccc3)nc2C)cc1F | -7% | -16%
N#Cc1nc(Cc2cccc3ccccc23)oc1N1CCN(c2ccccc2)CC1 | 1% | 7.9µM*
Cc1ccc(-n2ncc3c(NCc4ccccc4)ncnc32)cc1 | 5% | -25%
Cc1cccc(N=C2NC(=O)/C(=C\c3cccs3)S2)c1 | -7% | 32µM*
CC(C)CN(CC(C)C)c1nnc(NC(=O)Nc2cccc(C(F)(F)F)c2)s1 | -8% | ?
CC(CC(=O)O)(CC(=O)O)c1ccccc1 | 2% | -2%

Compound activity as filed in PubChem.
